RmlC RmlD mix: RmlC/RmlD inhibition, mixture screen; RmlC/RmlD coupled enzyme inhibition, 384-well mixture HTS; inhibition, % at 5.5 µM; 110,000 tested, 0.39% active; AID 1532; in the data active = inhibition above about 30%, passing the limit was not always enough
YopH PTP inh: blocks Yersinia enterocolitica YopH tyrosine phosphatase; fluorescence Ex485/Em525; inhibition, % (test concentration not listed); 140,000 tested, 0.16% active; AID 898; in the data active = inhibition above about 50%
Active calls of the source: *; u = inconclusive; x = no result shown; + = active, no number. Sampled rows, rich in hits. Any-hit rate of the full collection: about 0.44%.

SMILES	RmlC RmlD mix	YopH PTP inh
COCCNC(=O)COc1ccc(Br)cc1Cl	-8.6	-12.9
CCC(NC(=O)OC(C)(C)C)C(=O)Oc1ccc2c3c(c(=O)oc2c1)CCC3 (centres undefined)	+	-34.5
O=C(CSc1nccc(=O)[nH]1)Nc1ccc(F)c([N+](=O)[O-])c1	x	0.1
O=C(NC(Cc1c[nH]c2ccccc12)c1nnc2n1CCCCC2)c1ccccc1 (centres undefined)	10.7	-22.0
COc1c(OC2OC(C(=O)O)C(O)C(O)C2O)cc(O)c2c(=O)cc(-c3ccccc3)oc12 (centres undefined)	-10.1	-48.1
O=C(CN1CCCC1)N1CCCc2c1c(=O)oc1ccc(OCc3ccccc3)cc21	-1.3	-37.4
CC(C)=CCOc1ccc([C@@H]2COc3c(ccc4c3C=CC(C)(C)O4)C2)c(O)c1	-7.5	x
COc1ccccc1C1CN=NC12CCCc1ccccc1C2=O (centres undefined)	-7.1	-30.5
Oc1ccc2ccccc2c1C=NC12CN3CCN(CN(C3)C1)C2	-16.6	81.5*
Cn1ccc2cc(NC(=O)Nc3cccnc3)ccc21	7.9	x
CCOc1ccc(-c2nnc3ccc(SCC(=O)Nc4nc5ccccc5s4)nn23)cc1	x	65.5*
COC(C[C@@H](O)CC(=O)[C@H](C)OCc1ccccc1)OC	5.4	x
CN1C(=O)N(C)C(=O)C2(Sc3ccccc3C2=O)C1=O	+	-17.1
CCN(CC)CCCNC(=O)Cc1c(C(=O)O)n(C)c2ccccc12	-7.6	52.1*
O=C(COC(=O)c1cc(-c2cccc3ccccc23)nc2ccccc12)NC1CCS(=O)(=O)C1 (centres undefined)	x	-30.6
COCCNC(=O)C1(C(F)(F)F)CC(CCCO)CCCO1 (centres undefined)	-1.2	x
O=C(NC(Cc1c[nH]c2ccccc12)c1nnc2n1CCCCC2)c1cccs1 (centres undefined)	6.8	55.4*
COc1ccc(C2CC(=O)N3CN(c4ccc(C)c(Cl)c4)CSC3=C2C#N)cc1OC (centres undefined)	-11.2	-36.5
CCOC(=O)c1cc2c(nc1N)CC(C)(CC)OC2 (centres undefined)	1.6	-2.7
COc1ccc(CN2C(=O)c3ccccc3C(/C=N/OCc3ccc(Cl)cc3)C2=O)cc1 (centres undefined)	-33.5	-6.2
Nc1cc(C(=O)O)ccc1Nc1ccccc1	-11.6	-7.3
CN(C)Cc1ccc(-c2nc3cccc4c3n2CCNC4=O)cc1	-11.6	x
COc1cc(NC(=S)N2CCN(C(=O)C3CCCO3)CC2)c(OC)cc1Cl (centres undefined)	x	-19.9
CCN(CC)c1ccc(C=Nc2cc(C)cc(C)c2)c(O)c1	x	-28.4
COc1ccc2nc3oc(C(=O)N4CCC(C(N)=O)CC4)cc3cc2c1	33.7*	-55.5
SMILES	RmlC RmlD mix	YopH PTP inh
CC1=C(C)C(=O)C(CCCCC#CCCCC#CCO)=C(C)C1=O	0.4	64.9*
CCOc1ccccc1N1CSC2=C(C#N)C(c3c(OC)ccc4ccccc34)CC(=O)N2C1 (centres undefined)	-2.7	89.8*
Cc1c(C)c2cc(Cl)c(O)c(CN3CCN(C)CC3)c2oc1=O	97.3*	-21.4
CCN1CCN(Cc2c(O)c(Cl)cc3c(C)cc(=O)oc23)CC1	u	10.5
CCCCCCCC1=CC2=CC(=O)C(C)(OC(C)=O)C(=O)C2=CN1CCc1ccccc1 (centres undefined)	x	50.4*
Cc1nnc(-n2ncc(C#N)c2N)c2nn(-c3ccccc3F)c(C)c12	x	-4.5
C#CCNC(=O)C1=C[C@@H](c2ccc(C#C)cc2)C[C@@H](OCc2ccc(CO)cc2)O1	-7.8	x
Nc1ccc(Nc2ccccc2N)cc1	19.9	51.0*
O=C1N[C@@H](Cc2cn(S(=O)(=O)c3ccccc3)c3ccccc23)C(=O)N[C@H]1Cc1ccccc1	-9.4	x
Cc1ccc(NC(=S)N/N=C/c2ccc([N+](=O)[O-])s2)cc1	x	-22.7
CC(=O)[C@H]1[C@@H]2C(=O)N(c3cccc(Cl)c3)C(=O)[C@@H]2[C@H]2c3ccccc3C=CN21	3.4	67.0*
COP1(=O)C=C[C@H](N(Cc2ccccc2)S(=O)(=O)c2ccccc2[N+](=O)[O-])[C@@H](C)O1 (some centres undefined)	-0.9	x
O=C(Nc1ccc(O)c2c(=O)cc(-c3cccc(Cl)c3)oc12)c1ccc(F)cc1	-97.5	x
CS(=O)(=O)N1c2ccccc2[C@]2(Br)C[C@H]3C(=O)N[C@@H](Cc4ccccc4)C(=O)N3[C@H]12	-6.3	x
COc1ccc(NC(=O)N2CCCC(C(=O)NC(C)C)C2)cc1 (centres undefined)	-12.0	-30.4
CCCCNC(=O)c1onc(CSc2ccccn2)c1C(=O)NCCCC	1.2	x
CN(CC(=O)Nc1ccc(Cl)cc1)c1ccc(S(=O)(=O)N2CCCCC2)cc1[N+](=O)[O-]	x	-16.7
CC(=O)[C@@H]1[C@@H]2C(=O)N(C3CCCCC3)C(=O)[C@@H]2C2c3ccccc3C=CN21 (some centres undefined)	-7.2	6.4
C=C(C)CSc1nc2c(cc1C#N)CCC2	6.9	9.8
O=C(O)c1ccc2c(c1)-c1nc3ccccc3n1C2=O	121.8*	-17.4
CC12CN3CCN(CC(C3)/C1=N\N=C1/C3CN4CCN(C3)CC1(C)C4)C2	x	-20.1
CCC(=O)N1Cc2ccccc2-c2ccccc2C1=O	6.4	51.6*
COc1ccc(C2=NOC(C)(c3nnc(-c4ccc(Cl)cc4)o3)C2)cc1 (centres undefined)	-21.9	x
C/C=C(/C)C(=O)Nc1cccc(C2=NOC3(C2)C[C@@H](C(N)=O)N(C(=O)/C=C/CC)C3)c1 (some centres undefined)	11.7	x
C#CCNC(=O)C1=C[C@@H](c2ccc3c(c2)OCO3)C[C@@H](OCCCCO)O1	-15.6	x
SMILES	RmlC RmlD mix	YopH PTP inh
NC(=O)c1ccc(N=Cc2ccc([N+](=O)[O-])s2)cc1	x	92.0*
NC(=O)CC(NC(=O)Cc1ccc(Br)cc1)c1ccc(N2CCN(c3ccccc3)CC2)c([N+](=O)[O-])c1 (centres undefined)	-2.1	x
CN1C(C(=O)NCc2ccccc2)CC2Cn3c(nc4cc5ccccc5cc43)C21 (centres undefined)	-12.8	x
O=C1c2cccc(Cl)c2C(=O)c2c1cccc2N1CCCC1	-6.7	-0.2
CC(C(=O)N1CCCc2c1c(=O)oc1ccc(O)cc21)N1CCc2ccccc2C1 (centres undefined)	9.4	52.5*
CCCCOCCCn1c(N)c(C(=O)OC(C)COC)c2nc3ccccc3nc21 (centres undefined)	30.3	-11.9
CCCOc1ccc2oc(=O)c3c(c2c1)CCCN3C(=O)CN1CCCC(C(=O)OCC)C1 (centres undefined)	-9.6	-8.7
COc1ccccc1-c1c(C)nn2c(N3CCCCCC3)cc(C)nc12	-1.6	81.3*
COCCCNC(=O)CC(NS(=O)(=O)c1ccc(F)cc1)c1ccc(OC)cc1 (centres undefined)	4.5	68.2*
Nc1c(NCc2ccccc2F)c(=O)[nH]c(=O)n1Cc1ccccc1	-21.1	64.0*
Cc1n[nH]c(=O)nc1Nc1ccc(O)cc1	8.3	-8.2
CN1C(=O)C(Cc2c[nH]c3ccccc23)C(=O)N(C)C1=O	x	-26.4
O=C(c1ccc(Cl)cc1)[C@@H]1[C@@H]2C(=O)N(c3ccc(Cl)cc3)C(=O)[C@@H]2C2c3ccccc3C=NN21 (some centres undefined)	x	-13.8
CCN(CC)c1ccc(NC(=O)c2cccc(OC)c2)c(C)c1	7.4	50.7*
CCN(CC)c1ccc(C=Nc2ccccc2)c(O)c1	5.8	51.8*
CC(C)OC(=O)CC(=O)CSc1nc2c(cc1C#N)CCC2	97.2*	-36.3
C=Cc1c(C)c2cc3[nH]c(cc4nc(cc5nc(cc1[nH]2)C(C)=C5CCC(=O)O)C(CCC(=O)O)=C4C)c(C)c3C=C	42.9*	x
O=C(O)CCC(=O)NC1CCCCCCC1	0.0	-19.9

Screening results (PubChem)
